“And” between values parts separate entries of the source, which are not always exact repeats. Equal values may be shown once. About 83,000 compounds went through this panel and 20% of them were active in at least one assay; those are over-represented in the sample as a whole.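 Cells were grown in 96-well plates and exposed to the test compound at a single concentration for 48 hours; results are reported as percent growth, with values below 10 considered active.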 The source made the active and inactive calls.

Test in all cases: NCI-60 one-dose screen, 48 h (100 = growth as untreated, 0 = no growth, -100 = all killed)
For experiment [1], the system named is RPMI-8226 leukemia. As to conditions: 10 µM unless noted.
The test system of experiment [2] is OVCAR-8 ovarian.
Experiment [3] concerns OVCAR-5 ovarian.
Experiment [4] relates to OVCAR-4 ovarian. The settings on record: 10 µM unless noted.
The subject of experiment [5] is SK-OV-3 ovarian.
Experiment [6] relates to IGROV1 ovarian.
For experiment [7], the system named is OVCAR-3 ovarian.
Experiment [8] relates to HS 578T breast.
The test system of experiment [9] is NCI/ADR-RES ovarian.
For experiment [10], the system named is T-47D breast.
Experiment [11] has as its system BT-549 breast.
Experiment [12] deals with SW-620 colon.
Experiment [13] has as its system MCF7 breast. As to conditions: 10 µM unless noted.
The test system of experiment [14] is HCT-116 colon. As to conditions: 10 µM unless noted.
The test system of experiment [15] is HCC-2998 colon.
The subject of experiment [16] is KM12 colon.
Experiment [17] deals with MDA-MB-435 melanoma.

`CN1C(=O)C(N=Nc2ccc([N+](=O)[O-])cc2)SC1=S` (stereo unspecified): the growth was 32.7% (inactive) and 10.8% (inactive) in [1]; 70.7% (inactive) and 72.4% (inactive) in [2] (10 µM unless noted); 56.2% (inactive) and 51.5% (inactive) in experiment [3] (10 µM unless noted); 65.8% (inactive) and 76.7% (inactive) in [4]; 66.6% (inactive) and 69.2% (inactive) in [5] (10 µM unless noted); 56.7% (inactive) and 71.7% (inactive) in experiment [6] (10 µM unless noted). The growth in experiment [7] (10 µM unless noted) is 59.3% (inactive) and 62.7% (inactive); in experiment [8] (10 µM unless noted), 72.6% (inactive) and 71% (inactive); in [9] (10 µM unless noted) it was 45.7% (inactive) and 15.5% (inactive); in experiment [10] (10 µM unless noted), 50.9% (inactive) and 57.2% (inactive); in [11] (10 µM unless noted), 71% (inactive) and 67.8% (inactive); in experiment [12] (10 µM unless noted) it was 49% (inactive) and 60.3% (inactive). In addition, the growth in experiment [13] is 82.4% (inactive) and 68.8% (inactive); in experiment [14], 61.7% (inactive) and 70.5% (inactive); in experiment [15] (10 µM unless noted), -0.382% (active); in experiment [16] (10 µM unless noted), 48.2% (inactive) and 52.8% (inactive).
Regarding `COC(=O)c1nc(N)nc(C(=O)OC)c1C(=O)c1ccc(OC)cc1`, the growth is 107% (inactive) and 32.6% (inactive) in [1]; 105% (inactive) and 55.1% (inactive) in experiment [2] (10 µM unless noted); 121% (inactive) and 87.5% (inactive) in experiment [3] (10 µM unless noted); 105% (inactive) and 37.6% (inactive) in experiment [4]; 106% (inactive) and 83.3% (inactive) in experiment [5] (10 µM unless noted); 106% (inactive) and 66.6% (inactive) in [6] (10 µM unless noted). Further, the growth is 117% (inactive) and 70.1% (inactive) in experiment [7] (10 µM unless noted); 105% (inactive) and 81.2% (inactive) in experiment [8] (10 µM unless noted); 105% (inactive) and 37.4% (inactive) in experiment [9] (10 µM unless noted); 101% (inactive) and 35.5% (inactive) in experiment [10] (10 µM unless noted); 104% (inactive) and 66.8% (inactive) in [17] (10 µM unless noted); 113% (inactive) and 61.9% (inactive) in experiment [12] (10 µM unless noted). For the same compound, the growth in [13] was 96% (inactive) and 41.9% (inactive); in experiment [14], 108% (inactive) and 38.1% (inactive); in [15] (10 µM unless noted), 108% (inactive) and 79.3% (inactive); in experiment [16] (10 µM unless noted), 107% (inactive) and 53.7% (inactive).
Regarding `N=C1N=C(N)CS1`, the growth in experiment [1] was 107% (inactive); in [2] (10 µM unless noted) it was 99.9% (inactive); in experiment [3] (10 µM unless noted), 109% (inactive); in experiment [4], 99.8% (inactive); in [5] (10 µM unless noted), 109% (inactive); in [6] (10 µM unless noted), 105% (inactive). The growth in [7] (10 µM unless noted) is 106% (inactive); in [8] (10 µM unless noted), 109% (inactive); in experiment [9] (10 µM unless noted), 113% (inactive); in experiment [10] (10 µM unless noted), 108% (inactive); in experiment [11] (10 µM unless noted), 120% (inactive); in [17] (10 µM unless noted), 106% (inactive). Moreover, the growth in experiment [12] (10 µM unless noted) is 102% (inactive); in experiment [13] it was 96.8% (inactive); in [14], 107% (inactive); in experiment [15] (10 µM unless noted), 110% (inactive); in [16] (10 µM unless noted) it was 107% (inactive).
As to `Cc1n[nH]c(=O)n(/N=C\c2c[nH]c3ccccc23)c1=O`, the growth was 105% (inactive) in [1]; 102% (inactive) in [2] (10 µM unless noted); 106% (inactive) in experiment [3] (10 µM unless noted); 96.9% (inactive) in experiment [4]; 97.2% (inactive) in [5] (10 µM unless noted); 102% (inactive) in experiment [6] (10 µM unless noted). Besides, the growth in experiment [7] (10 µM unless noted) is 107% (inactive); in [8] (10 µM unless noted), 108% (inactive); in [9] (10 µM unless noted), 106% (inactive); in [10] (10 µM unless noted), 102% (inactive); in [17] (10 µM unless noted), 107% (inactive); in [12] (10 µM unless noted) it was 106% (inactive). The growth was 91.1% (inactive) in experiment [13], 113% (inactive) in experiment [14], 108% (inactive) in [15] (10 µM unless noted) and 105% (inactive) in experiment [16] (10 µM unless noted).
On to `Nc1n[nH]c(=S)n1-c1ccc(Cl)cc1`, for which the growth was 80.8% (inactive) in experiment [1]; 100% (inactive) in [2] (10 µM unless noted); 98.6% (inactive) in experiment [3] (10 µM unless noted); 99.5% (inactive) in experiment [4]; 102% (inactive) in experiment [5] (10 µM unless noted); 100% (inactive) in experiment [7] (10 µM unless noted). Also, the growth is 100% (inactive) in experiment [8] (10 µM unless noted); 100% (inactive) in experiment [9] (10 µM unless noted); 97.6% (inactive) in experiment [10] (10 µM unless noted); 92.5% (inactive) in experiment [11] (10 µM unless noted); 97% (inactive) in experiment [12] (10 µM unless noted); 90.8% (inactive) in experiment [13]. Further, the growth in experiment [14] is 95.4% (inactive); in experiment [15] (10 µM unless noted), 108% (inactive); in experiment [16] (10 µM unless noted), 103% (inactive).
Consider `O=C(O)C1C2C=CC(C2)C1C(=O)O` (stereo unspecified), for which the growth in experiment [1] was 103% (inactive) and 29.3% (inactive) and 98.3% (inactive); in [2] (10 µM unless noted), 103% (inactive) and 27.9% (inactive); in experiment [3] (10 µM unless noted), 102% (inactive) and 35.6% (inactive) and 98.9% (inactive); in [4] it was 99.2% (inactive) and 106% (inactive); in experiment [5] (10 µM unless noted), 113% (inactive) and 65.1% (inactive) and 106% (inactive); in experiment [7] (10 µM unless noted) it was 113% (inactive) and 41.1% (inactive) and 108% (inactive). The growth is 102% (inactive) and 105% (inactive) in [8] (10 µM unless noted); 104% (inactive) and 112% (inactive) and 118% (inactive) in [9] (10 µM unless noted); 103% (inactive) and 79.5% (inactive) and 101% (inactive) in [10] (10 µM unless noted); 101% (inactive) and 19.1% (inactive) and 100% (inactive) in experiment [17] (10 µM unless noted); 104% (inactive) and 22.1% (inactive) and 103% (inactive) in experiment [12] (10 µM unless noted); 97.4% (inactive) and 5.27% (active) and 104% (inactive) in [13]. Besides, the growth in experiment [14] was 104% (inactive) and 17.3% (inactive) and 112% (inactive); in experiment [15] (10 µM unless noted), 117% (inactive) and 46.1% (inactive) and 107% (inactive); in experiment [16] (10 µM unless noted), 106% (inactive) and 25.4% (inactive) and 104% (inactive).
As for `O=C1C2=C(C(=O)c3ccccc31)C(O)(S(=O)(=O)O)C(O)(S(=O)(=O)O)C1N=CC=CC21` (stereo unspecified), the growth in experiment [1] is 22.9% (inactive) and 44.8% (inactive); in [2] (10 µM unless noted), 24.3% (inactive) and 10.6% (inactive); in [3] (10 µM unless noted) it was 51.9% (inactive); in experiment [5] (10 µM unless noted) it was 44.8% (inactive) and 20.9% (inactive); in experiment [6] (10 µM unless noted), 33% (inactive) and -16.2% (active); in experiment [7] (10 µM unless noted), 22.4% (inactive) and 3.66% (active). In addition, the growth was 13.3% (inactive) in experiment [8] (10 µM unless noted); 11.3% (inactive) in [9] (10 µM unless noted); 39% (inactive) and -21.9% (active) in experiment [10] (10 µM unless noted); 39.6% (inactive) and 24.6% (inactive) in experiment [11] (10 µM unless noted); 44.1% (inactive) and 39% (inactive) in experiment [17] (10 µM unless noted); 32.5% (inactive) and 21.5% (inactive) in experiment [12] (10 µM unless noted). Also, the growth in [13] was 29.1% (inactive) and 24.9% (inactive); in [14], 23.1% (inactive) and 8.66% (active); in [15] (10 µM unless noted), 44.6% (inactive) and 28.3% (inactive); in [16] (10 µM unless noted), 41.6% (inactive) and 32.6% (inactive).
`CC1(C)C2CCC1(CS(=O)(=O)O)C(=O)C2` (stereo unspecified): the growth is 95.1% (inactive) in [4] and 112% (inactive) in experiment [8] (10 µM unless noted).
For `Nc1ccc2ccc(N)cc2c1`, the growth in experiment [2] (10 µM unless noted) was 82% (inactive); in experiment [3] (10 µM unless noted), 124% (inactive); in [4], 40% (inactive); in experiment [5] (10 µM unless noted), 91.6% (inactive); in experiment [6] (10 µM unless noted), 73.6% (inactive); in [7] (10 µM unless noted), 25.5% (inactive). Further, the growth is 73.5% (inactive) in [9] (10 µM unless noted); 87.7% (inactive) in [10] (10 µM unless noted); 87.7% (inactive) in experiment [11] (10 µM unless noted); -33.6% (active) in [17] (10 µM unless noted); 87.5% (inactive) in [12] (10 µM unless noted); 63.5% (inactive) in experiment [13]. For the same compound, the growth in [14] is 82.6% (inactive); in [15] (10 µM unless noted), 100% (inactive); in [16] (10 µM unless noted), 67.1% (inactive).
In the case of `O=C(O)c1sccc1O`, the growth in [2] (10 µM) is 82.4% (inactive); in experiment [2] (100 µM), 37.8% (inactive); in experiment [3] (10 µM), 102% (inactive); in experiment [3] (100 µM), 38% (inactive); in experiment [5] (10 µM), 84.5% (inactive); in experiment [5] (100 µM), 80.9% (inactive). Besides, the growth in experiment [6] (10 µM) is 74.7% (inactive); in experiment [6] (100 µM), 36% (inactive); in experiment [7] (10 µM), 75.1% (inactive); in experiment [7] (100 µM), 11.1% (inactive); in [8] (10 µM), 65.6% (inactive); in experiment [8] (100 µM) it was 19.5% (inactive). Further, the growth was 81.5% (inactive) in experiment [9] (10 µM); 36% (inactive) in [9] (100 µM); 53.9% (inactive) in experiment [10] (10 µM); 18.2% (inactive) in experiment [10] (100 µM); 69.5% (inactive) in experiment [11] (10 µM); 11.6% (inactive) in experiment [11] (100 µM). Also, the growth is 77.8% (inactive) in experiment [17] (10 µM); 0.533% (active) in experiment [17] (100 µM); 93.3% (inactive) in experiment [12] (10 µM); 24% (inactive) in experiment [12] (100 µM); 15.4% [100 µM] (inactive) in experiment [13]; 15.5% [100 µM] (inactive) in experiment [14]. The growth in experiment [15] (10 µM) is 109% (inactive); in experiment [15] (100 µM) it was 38.5% (inactive); in experiment [16] (10 µM), 78.3% (inactive); in experiment [16] (100 µM) it was 2.5% (active).
